# Assay outcomes from PubChem.
# KB-V1 MDR tox = kills drug-selected multidrug resistant KB-V1 cells | AID 1347076 | KB-V1 MDR cells viability, CellTiter-Glo, 72 h | actives 3.4% (n = 400,000) | Potency, µM (doses to about 46.1 µM), hits mostly cytotoxic; note: % is set by controls: 0 for no effect and ±100 for the full control effect; nearly all actives have a fitted effect of over 60% in size
#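 Compound-treated KB-V1 multidrug-resistant cells, 72 h, 37 degrees C; viability by CellTiter-Glo. Fitted qHTS curves give the values.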
# HepG2 viability = kills HepG2 cells in TGF-b inhibitor counter-screen. HepG2 CAGA-GFP viability, ATP luminescence, 18 h. Potency, µM (top dose mostly 46.1 µM), for inactives: at the highest dose activity change, negative = cytotoxicity, hits mostly cytotoxic. actives 0.76% (n = 410,000)
#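 CellTiter-Glo luminescence gave cytotoxicity after 18 hours at 37 degrees C. The cells were HepG2 CAGA-GFP in 1% FBS DMEM, stimulated with 500 pg/mL TGF-beta after compound addition. %Activity was normalised to no-cell wells (complete cell-killing) and DMSO (no toxicity), and curves were fitted and classified.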
# S2 tox = cell viability loss in ATXN counter-screen; S2 cells (HEK-293 line with an ATXN2-luciferase reporter) viability, CellTiter-Fluor protease fluorescence, 24 h; Potency, µM (titrated, usually from 56.7 µM), actives largely listed as cytotoxic; actives 0.49% (n = 400,000); note: nearly all actives have a fitted effect of over 40% in size
# ATXN2 expr inh = inhibitors of ATXN2 expression; HEK-293 ATXN2-luciferase reporter, luminescence, 24 h; Potency, µM (doses to about 57 µM), without a hit: top-dose activity change, negative = inhibition, most hits filed as inhibitors; actives 0.72% (n = 360,000); AID 1745845; note: % is set by controls: 0 for no effect and ±100 for the full control effect; nearly all actives have a fitted effect of over 55% in size
#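 qHTS (up to 57 uM final) was run with 24 h compound exposure of reporter cells at 37 °C. Each well was multiplexed: SteadyGlo luminescence measured ATXN2-luciferase expression after a fluorogenic Gly-Phe-AFC viability readout (25 uM final).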
# KB-3-1 cytotox = KB-3-1 parental cell cytotoxicity; KB-3-1 viability, CellTiter-Glo ATP luminescence, 72 h; Potency, µM (highest dose often 46.1 µM), actives largely listed as cytotoxic; actives 1.4% (n = 400,000); note: % is set by controls: 0 for no effect and ±100 for the full control effect; nearly all actives have a fitted effect of over 60% in size
#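 Parental KB-3-1 adenocarcinoma cells in phenol-red-free DMEM with 10% FBS were pin-treated with compounds at several concentrations, incubated 72 h at 37 °C, and viability read by CellTiter-Glo luminescence; concentration-effect curves were fitted after normalization.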
# TGFb SMAD3 inh = TGF-b pathway inhibition | actives 1.2% (n = 410,000) | HepG2 CAGA-GFP TGF-b/SMAD3 reporter, GFP fluorescence, 18 h; TGF-beta stimulated, 500 pg/mL final | Potency, µM (doses to about 46.1 µM), inactives show at the highest dose activity, negative = inhibition, actives largely listed as inhibitors | AID 588855; note: % is set by controls: 0 for no effect and ±100 for the full control effect; nearly all actives have a fitted effect of over 65% in size
#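 Cell-based qHTS in HEPG2 carrying a CAGA-GFP Smad reporter; compounds added before 500 pg/mL final TGF-beta, 18 h incubation at 37 degrees C, GFP fluorescence quantified per cell by imaging cytometry.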
# An asterisk follows results filed as active; i = inactive; ? = inconclusive; . = no result given; ! = not active in a repeat. Compounds with a hit are over-represented: about 5.9% of the library has one in this group of screens. Calls come from the whole dose curve; as a rule, active = well fitted curve in the direction sought with a large enough effect; inconclusive = small, poorly fitted or top-dose-only effect, or another doubt; inactive = no such curve, though single readings can be large; an effect the other way counts as inactive or inconclusive. Potency is the fitted concentration of half-maximal effect.
SMILES,KB-V1 MDR tox,HepG2 viability,S2 tox,ATXN2 expr inh,KB-3-1 cytotox,TGFb SMAD3 inh
Cc1ccccc1-n1cc(CNC(=O)CN2Cc3ccccc3OC(C)C2)cn1 (stereo not given),.,.,i,.,.,.
O=S1(=O)N[C@H](Cc2ccccc2)COc2cc(N3CCC[C@@H]3CO)ccc21,i,.,i,18.5%,20.6µM*,.
CCOC(=O)c1c(C)c(C(=O)NCc2ccc3c(c2)OCO3)c(C)n1C,18.4µM*,-11.4%,i,-6.8%,i,-6.9%
CCSc1nnc(NC(=O)[C@@H](NC(=O)c2cccc(C)c2)C(C)C)s1,8.2µM*,8.6%,i,4.2%,i,-8.3%
Cc1ccc(-c2cn(-c3ccccc3)c(SCC(=O)NC3CCS(=O)(=O)C3)n2)cc1C (stereo not given),3.66µM*,1.7%,i,62.9%,i,0.5%
CC1CCN(C(=O)Cn2c(SCC(=O)Nc3ccc(F)cc3)nc3ccccc32)CC1,?,8.1%,?,-5.0%,i,-7.4%
COc1cc(C2C(C#N)=C(C)NC3=C2C(=O)c2ccccc23)cc(OC)c1OC (stereo not given),?,-31.7%,?,-8.2%,2.06µM*,?
Cc1onc(-c2ccccc2)c1C(=O)O/N=C(\N)c1ccc([N+](=O)[O-])o1,?,12.6µM*,?,.,?,12.6µM*
CCc1nnc(NC(=O)c2ccccc2NC(=O)C2CCN(C(=O)c3ccco3)CC2)s1,i,3.8%,.,.,?,1.5%
CCn1c2ccccc2c2nnc(SCCCn3c(=O)[nH]c4ccccc43)nc21,?,2.6%,20µM*,?,i,-1.6%
Cc1ccc2c(c1)nnn2C1CCN(S(=O)(=O)c2ccc(C(=O)N(C)C)cc2)CC1,9.2µM*,6.1%,i,0.0%,?,15.2%
CC(=NNC(=S)SCc1ccccc1)c1ccccn1,?,-31.9%,?,?,?,?
COc1ccccc1NC(=O)CSc1nc(C)c2c(c1C#N)CCCC2,7.31µM*,-1.6%,i,-12.9%,i,-11.9%
COC(=O)c1c(NC(=O)/C(C#N)=C/c2ccc(OC)cc2)sc2c1CCC2,.,5.9%,.,.,.,-0.1%
Cc1ccc(Nc2nc(-c3sc(C)nc3C)cs2)cc1,1.84µM*,-41.6%,.,.,2.31µM*,?
CC(C)N1CCN(c2ccc(OCC3COC(Cn4cncn4)(c4ccc(Cl)cc4Cl)O3)cc2)CC1 (stereo not given),1.16µM*,-10.7%,?,-20.1%,?,-17.6%
CCC(=C(c1ccc(OC)cc1)c1ccc(OC)cc1)c1cn(CC(O)CN2CCN(C)CC2)c2ccccc12 (stereo not given),?,12.6µM*,.,?,?,?
O=C(Cn1c(-c2cccs2)cc2ccccc21)NCCCN1CCN(c2cccc(Cl)c2)CC1,i,-47.1%,?,?,i,12.6µM*
COc1cccc(CN2Cc3cccc4c3[C@H](C=CC4)CC2=O)c1,?,-1.3%,.,.,i,-24.3%
CC(C)C[C@@H](CN1CCCC1CN1C(=S)NC[C@@H]1Cc1ccc(O)cc1)N1C[C@H](Cc2ccccc2)N(CC2CCCCC2)C1=S (stereo not given in full),?,-34.3%,?,-15.1%,?,?
Cc1cccc(C(=O)N2CCc3cc(CNC(=O)COc4ccc(Cl)cc4)ccc32)c1,i,11.6%,.,.,i,-3.4%
COc1ccc(-n2cnc3sc4c(c3c2=O)CCCC4)cc1,16.4µM*,-9.7%,i,4.0%,i,-1.1%
COc1ccc(Nc2nc3cc(-c4sccc4C)sc3c(=O)n2C)cc1OC,6.51µM*,-15.7%,i,-18.3%,5.8µM*,?
COc1ccc(N2CCN(C(=O)CSc3c4c(nc5ccc(Cl)cc35)CCCC4)CC2)cc1,i,-33.7%,?,?,i,?
Cc1ccc(C)n1N1C(=O)/C(=C\c2ccc(Cl)cc2)SC1=S,i,-30.7%,i,-4.6%,i,-19.3%
SMILES,KB-V1 MDR tox,HepG2 viability,S2 tox,ATXN2 expr inh,KB-3-1 cytotox,TGFb SMAD3 inh
CC(=NNc1nc2ccccc2o1)c1ncccn1,?,-37.4%,?,?,1.84µM*,?
NC(N)=N/N=C/c1ccc(OCc2ccccc2)cc1,i,12.6µM*,?,?,?,?
O=C1NC[C@H](CCCCN2C[C@H](Cc3ccc(O)cc3)N(CCc3ccc(O)cc3)C(=O)C2=O)N(CC2CCCCC2)C1=O,?,.,i,-0.4%,i,.
Cc1cccc(CSc2nc(N)c(C#N)c(-c3cccs3)c2C#N)c1,11.2µM*,-31.8%,.,.,?,-22.4%
CCN(CC)CCC(c1ccc(N(C)C)cc1)c1c(OC)cc(OC)c2c1OC(=O)CC2c1ccc(N(C)C)cc1 (stereo not given),.,-1.1%,.,.,.,5.3%
COc1cc(CNn2nnnc2N)ccc1OCc1c(Cl)cccc1Cl,14.6µM*,-3.2%,i,-4.0%,16.4µM*,1.0%
Fc1cccc(CCN2CCNC[C@H]2Cc2cccc3ccccc23)c1,i,15.8µM*,?,-22.7%,i,15.8µM*
Cc1ccc(NC(=O)N2CCN(Cc3nc4ccc(C)cc4o3)CC2)cc1,i,-14.6%,i,-14.6%,i,-8.0%
CCOc1ccc2nc(N(CCCN(C)C)C(=O)c3ccc4c(c3)CCCC4)sc2c1,i,17.8µM*,i,?,20.6µM*,?
COC(=O)[C@@H]1CCCN1S(=O)(=O)Cc1ccccc1,i,-0.2%,.,.,i,-4.7%
COc1ccc(-n2cc(C(=O)O)c3ccccc3c2=O)cc1,i,1.6%,i,-5.4%,i,8.5%
COc1cc(C(=O)NCC(c2cccnc2)N2CCc3ccccc32)cc(OC)c1OC (stereo not given),i,-29.6%,.,.,i,-25.4%
CC(=O)c1cc(-c2ccccc2)n(CCC(=O)NCc2ccc(C)cc2)c1C,i,-3.8%,.,.,i,0.0%
CC1CN(C(=O)c2ccccc2Oc2ccccc2)CC(C)O1 (stereo not given),i,-1.7%,i,.,20.6µM*,-4.9%
Cc1ccc(CC(=O)Nc2ncc([N+](=O)[O-])s2)cc1,i,-13.1%,?,.,?,-16.3%
CC(C)C[C@H]1CNC(=O)C(=O)N1C[C@H]1CCCN1C[C@H](CC(C)C)N1C[C@H](CC(C)C)N(CCc2ccccc2)C(=O)C1=O,i,.,?,-13.5%,?,.
